Reference: PubChem BioAssay (Tox21)
Records with an inconclusive call do not appear. A call without a number means that no potency is given here. The source made the active and inactive calls. Calls come from the whole dose curve; as a rule, active = well fitted cell-killing curve with a large enough effect in the repeat runs; inconclusive = weak or mixed curves, or effect the other way; inactive = flat fitted curve, though single readings scatter.

Test: qHTS assay to identify small molecule agonists of the TGF-beta/Smad signaling pathway - cell viability counter screen (AID 1346829); note: nearly all actives have a fitted effect of over 45% in size; for activity change, negative = cytotoxicity: top concentration of the series differs between compounds
Conditions: SBE-bla HEK293T viability, CellTiter-Glo luminescence, 5 h; series mostly up to 76.8 µM
Source text: National Center for Advancing Translational Sciences [NCATS]
NIH Chemical Genomics Center [NCGC]
U.S. Environmental Protection Agency [EPA]
National Institutes of Environmental Health Sciences [NIEHS]
National Toxicology Program [NTP]
U.S. Food and Drug Administration [FDA]
Transforming growth factor beta (TGF-beta) superfamily consists of a large number of structurally related dimeric proteins that act as hormones or local mediators in regulating a wide range of biological functions. This superfamily includes TGF-betas themselves, the bone morphogenetic proteins (BMPs) and the activins. These ligands induce oligomerization of serine/threonine receptor kinases and phosphorylate the cytoplasmic signaling molecules of Smad protein family. CellSensor SBE-bla HEK 293T cell line (Life Technologies, Carlsbad, CA), responsive to TGF-beta was used to screen Tox21 10K compound library for identification of agonists/antagonists of the Smad signaling pathway. This cell line contains a beta-lactamase reporter gene under control of the Smad binding element (SBE) stably integrated into HEK 293T cells. Also cytotoxicity of the compounds was tested in parallel by measuring the cell viability using CellTiter-Glo assay system in the same wells.
Tox21 Assay Protocol Summary:
SBE-bla HEK 293T cells were dispensed at 4,000/well in 6 uL of assay medium into black wall/clear-bottom 1536-well plates using a Multidrop Combi (ThermoFisher Scientific, Waltham, MA) dispenser. After the assay plates were incubated at 37 C and 5% CO2 for an overnight, 23 nL of compounds dissolved in DMSO, positive controls or DMSO only was transferred to the assay plate by a Pintool station (Kalypsys, San Diego, CA). The assay plates were incubated at 37 C and 5% CO2 for 5 hr. One uL of LiveBLAzer B/G FRET substrate (Life Technologies) was added using a Flying Reagent Dispenser (FRD, Aurora Discovery, San Diego, CA) and the plates were incubated at room temperature for 2 hr. Fluorescence intensity (405 nm excitation, 460 nm and 530 nm emissions) was measured using an Envision plate reader (PerkinElmer, Shelton, CT). For cytotoxicity read, 4 uL of CellTiter-Glo reagent (Promega Corporation, Madison, WI) was added to each well of the assay plates using FRD. After 30min incubation at room temperature, the luminescence intensity was measured using ViewLux plate reader (PerkinElmer).
Potency is the fitted concentration of half-maximal effect.

Question: With `COc1cc(/C=C/C(=O)O[C@H]2CC[C@]34C[C@]35CC[C@]3(C)[C@@H]([C@H](C)CCC=C(C)C)CC[C@@]3(C)[C@@H]5CC[C@H]4C2(C)C)ccc1O` as the compound, how does the Potency read?
Answer: The Potency was “inactive”.

Question: With `Nc1ccc2cc(S(=O)(=O)O)cc(O)c2c1N=Nc1ccccc1C(F)(F)F` as the compound, how does the Potency read?
Answer: Its Potency is “inactive”.

Question: Which Potency does the source give for `Cc1cc(C2CCCCC2)n(O)c(=O)c1` here?
Answer: Its Potency is “inactive”.

Question: Which Potency does the source give for `Cc1ccc2oc(CN(Cc3ccccc3)C(=O)Nc3c(F)cc(F)cc3F)c(-c3ccc(Cl)cc3)c2c1` here?
Answer: The Potency was “inactive”.

Question: For `Clc1ccc2n[nH]nc2c1`, which Potency is on record?
Answer: Its Potency is “inactive”.

Question: Which Potency does the source give for `COC(=O)C1=C(C)NC(C)=C(C(=O)OCCc2ccc(N3CCN(C(c4ccccc4)c4ccccc4)CC3)cc2)C1c1cccc([N+](=O)[O-])c1` (stereo not given) here?
Answer: Its Potency is “inactive”.

Question: Which Potency does the source give for `CCCCN1C(=O)[C@@H]([C@H](O)C2CCCCC2)NC(=O)C12CCN(Cc1ccc(Oc3ccc(C(=O)O)cc3)cc1)CC2` here?
Answer: The Potency was “inactive”.

Question: Which Potency does the source give for `Cc1c(C)c2c(c(C)c1OC(=O)CCC(=O)O)CC[C@@](C)(CCC[C@H](C)CCC[C@H](C)CCCC(C)C)O2` here?
Answer: The Potency was “inactive”.

Question: With `CCCCCCCCNC(C)C(O)c1ccc(SC(C)C)cc1` (stereo not given) as the compound, how does the Potency read?
Answer: The Potency was 23.9 µM (active).

Question: Which Potency does the source give for `[Cl][Au]([Cl])[Cl]` here?
Answer: Its Potency is 54.9 µM (active).

Question: For `CCCCCCCCCCn1cc[n+](CCCCCCCCCC)c1C`, which Potency is on record?
Answer: The Potency was 21.9 µM (active).

Question: For `O=C(Nc1cccc(Cl)c1)OCC#CCCl`, which Potency is on record?
Answer: Its Potency is “inactive”.

Question: For `CCCCCCCCCCCC[N+](C)(C)CCCCCCCCCCCC`, which Potency is on record?
Answer: Its Potency is 34.7 µM (active).

Question: For `CNC(=O)c1ccccc1`, which Potency is on record?
Answer: The Potency was “inactive”.

Question: For `NC(=O)CC[C@@H]1NC(=O)[C@H](Cc2ccccc2)NC(=O)[C@H](Cc2ccc(O)cc2)NC(=O)CCSSC[C@@H](C(=O)N2CCC[C@H]2C(=O)N[C@@H](CCCN=C(N)N)C(=O)NCC(N)=O)NC(=O)[C@H](CC(N)=O)NC1=O`, which Potency is on record?
Answer: Its Potency is “inactive”.

Question: With `Nc1c2ccccc2nc2ccccc12` as the compound, how does the Potency read?
Answer: Its Potency is “inactive”.

Question: Which Potency does the source give for `CCOC(=O)O[C@]1(C(=O)OCCl)CC[C@H]2[C@@H]3CCC4=CC(=O)C=C[C@]4(C)[C@H]3[C@@H](O)C[C@@]21C` here?
Answer: Its Potency is “inactive”.

Question: With `CCCN(CCC)c1c([N+](=O)[O-])cc(C(F)(F)F)c(N)c1[N+](=O)[O-]` as the compound, how does the Potency read?
Answer: Its Potency is 48.9 µM (active).

Question: With `CC1=NC(C)OC1C` (stereo not given) as the compound, how does the Potency read?
Answer: Its Potency is “inactive”.

Question: For `NNc1nc(-c2ccccc2)cs1`, which Potency is on record?
Answer: The Potency was “inactive”.

Question: Which Potency does the source give for `COc1ccc(C(=O)/C(Br)=C\C(=O)O)cc1` here?
Answer: The Potency was “inactive”.

Question: Which Potency does the source give for `OC1(c2ccc(Cl)c(C(F)(F)F)c2)CCN(CCCC(c2ccc(F)cc2)c2ccc(F)cc2)CC1` here?
Answer: The Potency was 19 µM (active).

Question: With `CCCCCOc1ccccc1/C(=C\SC)n1ccnc1` as the compound, how does the Potency read?
Answer: The Potency was “inactive”.

Question: With `CSc1ccc2c(c1)C(N1CCN(C)CC1)Cc1ccccc1S2` (stereo not given) as the compound, how does the Potency read?
Answer: Its Potency is “inactive”.

Question: Which Potency does the source give for `CCCCCCCCCCCCc1ccc(O)cc1` here?
Answer: Its Potency is 49 µM (active).

Question: With `CCCCCOC(=O)CCCC` as the compound, how does the Potency read?
Answer: The Potency was “inactive”.

Question: For `CCCCC(CC)CN=C(N)NC(N)=NCCCCCCN=C(N)NC(N)=NCC(CC)CCCC` (stereo not given), which Potency is on record?
Answer: Its Potency is 23.9 µM (active).

Question: With `CCCCCCCCOC(=O)c1ccc(O)cc1` as the compound, how does the Potency read?
Answer: Its Potency is “inactive”.

Question: Which Potency does the source give for `Cn1cc(C(=O)[C@@H]2CCc3nc[nH]c3C2)c2ccccc21` here?
Answer: The Potency was “inactive”.

Question: Which Potency does the source give for `CCN(C(=O)N(CC)c1ccccc1)c1ccccc1` here?
Answer: Its Potency is “inactive”.

Question: With `Cc1onc(-c2c(Cl)cccc2Cl)c1C(=O)N[C@@H]1C(=O)N2[C@@H]1SC(C)(C)[C@@H]2C(=O)O` as the compound, how does the Potency read?
Answer: Its Potency is “inactive”.

Question: With `CCCCCCCCCCCC(=O)NCCCN(C)C` as the compound, how does the Potency read?
Answer: Its Potency is 54.9 µM (active).

Question: With `Cc1ccc(O)c(C(C)(C)C)c1` as the compound, how does the Potency read?
Answer: Its Potency is “inactive”.

Question: With `CCC(Cl)C(Cl)C(Cl)CC(Cl)C(Cl)C(C)Cl` (stereo not given) as the compound, how does the Potency read?
Answer: The Potency was “inactive”.

Question: Which Potency does the source give for `CCOc1ccc2nc3cc(N)ccc3c(N)c2c1` here?
Answer: Its Potency is “inactive”.

Question: Which Potency does the source give for `C[C@H]1[C@H]2CC[C@H]3[C@@H]4CC=C5C[C@@H](N(C)C)CC[C@]5(C)[C@H]4CC[C@]23CN1C` here?
Answer: The Potency was “inactive”.

Question: Which Potency does the source give for `CCCCCCCCCCC=O` here?
Answer: The Potency was “inactive”.

Question: With `[O-][n+]1ccccc1SSc1cccc[n+]1[O-]` as the compound, how does the activity change, negative = cytotoxicity read?
Answer: The activity change, negative = cytotoxicity was -3.22% [at 15.8 µM] (inactive).

Question: With `CCCCCCCC[P+](CCCCCCCC)(CCCCCCCC)CCCCCCCC` as the compound, how does the Potency read?
Answer: Its Potency is 17.3 µM (active).

Question: With `CN1CCC(Nc2ncc3ncnc(Nc4ccc(F)c(Cl)c4)c3n2)CC1` as the compound, how does the Potency read?
Answer: The Potency was “inactive”.
